Reference: PubChem BioAssay AID434958 (Southern Research Specialized Biocontainment Screening …, 2010)
Screen size: about 1,200 compounds; about 400 (33%) were called active. Only a sample is shown. Entries with a potency or affinity are not part of this list. Unmarked numbers belong to inactive results. No rule for the calls is given here.

assay: mammalian cell cytotoxicity, dose response, cytotoxicity control (AID 434958); details: cytotoxicity counter-screen; series mostly up to 40 µM; viability: at the top concentration;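 also: cells exposed to compound for 72 hours before readout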

Row | Compound | viability
1 | CCC(=O)Nc1cc(OC)c(NC(=O)c2ccccc2)cc1OC | 92.4%
2 | COc1ccc(Nc2cc(C(=O)NCc3ccco3)c3ccccc3n2)c(OC)c1 | 88.6%
3 | CC(C)C(=O)Nc1ccc(NC(=S)NC(=O)c2ccc([N+](=O)[O-])cc2)cc1 | 103%
4 | Cn1c(O)c(C2=c3ccccc3=NC2=O)[nH]c1=S | 88.5%
5 | C=CCNC1=C(Cl)C(=O)N(c2cccc(Cl)c2Cl)C1=O | 110%
6 | O=C(CN1C(=O)c2cccc([N+](=O)[O-])c2C1=O)N1CCN(c2ccc(F)cc2)CC1 | 102%
7 | CCCn1nc2cc(C(=O)NCCCCc3ccccc3)ccc2c1OCC | 96.3%
8 | Cc1cc(C)c(O)c(-c2cc(C(=O)NCc3ccccc3)[nH]n2)c1 | 83.2%
9 | COCCCNc1nc(SCc2ccccc2)nc2sc3c(c12)CCC3 | 94.6%
10 | CCC(CC)c1nnc(NC(=O)c2ccc(N3CCCCC3)c([N+](=O)[O-])c2)s1 | 88.6%
11 | Cc1cc2ccccc2n1CCNC(=O)COc1ccccc1 | 88.3%
12 | Cc1ccc(C(=O)NCCc2nnc3ccc(SCC(=O)Nc4ccccc4C)nn23)cc1 | 91.8%
13 | CCN(CC)c1ccc(S(=O)(=O)N2CCOCC2)cc1NC(=O)CSc1cccc[n+]1[O-] | 99.1%
14 | O=C(CNc1ccccc1Cl)Nc1cc(S(=O)(=O)N2CCOCC2)ccc1Cl | 88.4%
15 | CC(=O)COc1ccc2c3c(c(=O)oc2c1C)CCCCC3 | 88.8%
16 | CCOC(=O)Cn1nc(-c2ccc(C)cc2)c2ccccc2c1=O | 99.6%
17 | CCOC(=O)C1CCN(C(=O)CCCCn2c(=O)[nH]c3ccccc3c2=O)CC1 | 101%
18 | Cc1ccc(NC(=O)C2(c3ccccc3)CC2(Cl)Cl)cc1C (stereo not given) | 88.7%
19 | CCOc1cc(/C=N\Nc2ccc([N+](=O)[O-])cc2)ccc1OCC(=O)Nc1ccc(C)c(C)c1 | 92.4%
20 | Cc1ccccc1OCC(=O)Nc1ccccc1N1CCCCC1 | 84.7%
21 | CN(C)C(=O)c1ccc(-n2nc(C(F)(F)F)c3c2CCCC3)cc1 | 105%
22 | CC(=O)Nc1cccc(/C(C)=N/NC(N)=S)c1 | 98.6%
23 | Cc1c(-c2ccccc2)cnc2c(C)cccc12 | 94%
24 | Cc1cc(NC(=O)COc2nnc(-c3ccccc3)c3ccccc23)no1 | 102%
25 | Cc1cc(NC(=O)CSc2ncnc3c2cnn3-c2ccccc2)no1 | 107%
26 | CCOC(=O)c1ccc(C(=O)NNC(=O)C2CC=CCC2)cc1 (stereo not given) | 95.2%
27 | O=C(Nc1ccccc1)c1c2c(nc3ccccc13)CCCC2 | 109%
28 | CC12CCC(C/C1=N/NC(=O)Nc1ccccc1)C2(C)C (stereo not given) | 83.7%

Row | Compound | viability
29 | Cc1cc(C)c(C)c(S(=O)(=O)N2C(=S)NC(=O)C2C(C)C)c1C (stereo not given) | 89.1%
30 | O=C(c1cc2c(s1)CCCC2)n1cccn1 | 101%
31 | O=C(CSc1nnc(SCc2ccc(Cl)cc2)s1)c1ccc2c(c1)OCO2 | 93.7%
32 | O=C(N/N=C\c1cn[nH]c1-c1ccc(Cl)cc1)c1cccs1 | 95.4%
33 | C=CCSc1nc2c(c(-c3ccsc3)c1C#N)CN(C)CC2 | 92.9%
34 | O=C(NN1C(=O)C2C(C1=O)C1C=CC2C12CC2)c1ccncc1 (stereo not given) | 106%
35 | O=c1[nH]c(CN(CCO)CCO)nc2c1C1(CCCCC1)Cc1ccccc1-2 | 94.6%
36 | CN(/N=C/c1ccncc1)c1cnc2ccccc2n1 | 87%
37 | c1ccc(-c2n[nH]c3c2CCC3)cc1 | 97.4%
38 | CSc1ncnc2c1ccn2CC(=O)Nc1ccc(C)c(C)c1 | 109%
39 | CCCOc1ccccc1NC(=O)/C=C/C(N)=O | 104%
40 | CC(=O)OCC(=O)Nc1ccc(C(C)=O)cc1 | 97.7%
41 | CC(C)(C)[C@@H]1C=C(C(=O)Nc2ccccc2)O[C@H](OCc2ccc(CO)cc2)C1 | 84.5%
42 | Cc1cccnc1NC(=S)NC(=O)c1cncc(Br)c1 | 97.7%
43 | COc1ccc(CNC(=O)C2CCN(S(=O)(=O)c3c(C)noc3/C=C/N(C)C)CC2)cc1 | 99.2%
44 | CC(C)(C)C1CCC(OCC(O)CN2CCN(c3ccccn3)CC2)CC1 (stereo not given) | 92.3%
45 | COc1ccc(-c2csc(-c3cccs3)n2)c(OC)c1 | 91%
46 | CCC(=O)Oc1oc(-c2ccccc2)nc1C=Nc1ccc(C)cc1 | 85.8%
47 | CCn1cc(C(=O)O)c(=O)c2cc(F)c(N3CCN(C(=S)NC(=O)c4ccccc4C)CC3)cc21 | 96.7%
48 | COC(=O)c1cc(OC)c(OC)cc1NC(=S)N1CCN(C)CC1 | 97.6%
49 | Cc1nnc(SCC2=C(C(=O)O)N3C(=O)C(NC(=O)COc4ccc(F)cc4)C3SC2)s1 (stereo not given) | 109%
50 | COc1cc(C(=S)N2CCOCC2)ccc1OC(=O)c1ccc([N+](=O)[O-])cc1[N+](=O)[O-] | 84.7%
51 | CC1CN(C(=S)NC(=O)c2cccc([N+](=O)[O-])c2)CC(C)O1 (stereo not given) | 97.2%
52 | O=C(Oc1c(-c2ccccc2)c(=O)n2c3c(cccc13)CC2)c1cccc([N+](=O)[O-])c1 | 99%
53 | COc1ccc(C(=O)Nc2cccc3c2CCCC3)c(OC)c1 | 89.2%
54 | CN(C)c1ccc(/C=N/NC(N)=S)cc1[N+](=O)[O-] | 101%
55 | O=C(CCCCCN1C(=O)c2cccc([N+](=O)[O-])c2C1=O)Nc1ccccc1F | 105%
